Screen size: about 360,000 compounds; about 660 (0.18%) were called active. A call without a number means that no potency is given here. About 2% were inconclusive and are not listed. This is one part of a sample in which actives are shown more often than they occur. The call rests on the fitted dose curve; in most records, active means well fitted inhibition curve with a large enough effect; inconclusive means small, poorly fitted or top-dose-only effect; inactive means no such curve, though single readings can be large or run the other way.
Target: Rap guanine nucleotide exchange factor 4 (Homo sapiens) (UniProt Q8WZA2)
Sequence (Q8WZA2 whole entry, looked up): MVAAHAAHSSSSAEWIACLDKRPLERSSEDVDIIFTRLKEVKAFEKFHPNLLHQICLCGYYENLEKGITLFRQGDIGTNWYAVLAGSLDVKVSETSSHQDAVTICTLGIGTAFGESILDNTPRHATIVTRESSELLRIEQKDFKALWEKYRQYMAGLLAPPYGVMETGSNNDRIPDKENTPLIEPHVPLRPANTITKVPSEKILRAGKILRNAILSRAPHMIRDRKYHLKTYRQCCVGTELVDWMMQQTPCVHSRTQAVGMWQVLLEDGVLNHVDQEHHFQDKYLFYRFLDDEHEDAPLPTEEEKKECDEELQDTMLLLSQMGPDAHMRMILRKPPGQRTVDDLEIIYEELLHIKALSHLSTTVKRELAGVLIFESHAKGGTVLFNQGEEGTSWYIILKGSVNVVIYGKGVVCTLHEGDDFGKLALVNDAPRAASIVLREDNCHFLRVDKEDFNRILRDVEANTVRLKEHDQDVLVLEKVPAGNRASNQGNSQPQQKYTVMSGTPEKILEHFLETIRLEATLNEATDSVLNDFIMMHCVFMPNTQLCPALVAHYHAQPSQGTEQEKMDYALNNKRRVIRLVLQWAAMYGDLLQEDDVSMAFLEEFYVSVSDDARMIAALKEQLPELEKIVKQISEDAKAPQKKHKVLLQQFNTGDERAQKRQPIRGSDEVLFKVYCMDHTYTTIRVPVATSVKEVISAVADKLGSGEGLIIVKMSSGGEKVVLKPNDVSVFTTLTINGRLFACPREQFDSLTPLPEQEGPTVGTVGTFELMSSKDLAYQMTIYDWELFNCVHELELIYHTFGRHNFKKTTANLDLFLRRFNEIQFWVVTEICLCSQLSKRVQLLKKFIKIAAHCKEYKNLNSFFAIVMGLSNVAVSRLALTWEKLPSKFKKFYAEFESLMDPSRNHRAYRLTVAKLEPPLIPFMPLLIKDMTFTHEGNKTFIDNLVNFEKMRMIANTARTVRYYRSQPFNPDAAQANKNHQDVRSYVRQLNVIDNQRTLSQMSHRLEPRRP
Assay: qHTS for Antagonist of cAMP-regulated guanine nucleotide exchange factor 2 (EPAC2): primary screen; further: nearly all actives have a fitted effect of over 45% in size
Conditions: EPAC2 GEF exchange of Rap1B-BODIPY-GDP, fluorescence; series mostly up to 114 µM
Source text: In multi-cellular eukaryotic organisms, the effects of cAMP are transduced by two ubiquitously-expressed intracellular cAMP receptors, the classic protein kinase A/cAMP-dependent protein kinase (PKA/cAPK) and the more recently discovered exchange protein directly activated by cAMP/cAMP-regulated guanine nucleotide exchange factor (EPAC/cAMP-GEF). Both PKA and EPAC are ubiquitously expressed in all tissues, and an increase in intracellular cAMP levels will lead to the activation of both PKA and EPAC. Therefore, careful dissections of the individual role and relative contribution of EPAC and PKA within the overall cAMP signaling in various model systems are critical for further elucidating the mechanism of cAMP signaling. To date no EPAC-specific antagonists and agonist, as well as isoform-specific agonists have been reported, and developing EPAC-specific pharmacological probes to determine the physiological functions that EPAC play in the overall cAMP-mediated signaling remains a major challenge within the research field. Furthermore, identified regulators of EPAC may lead to new mechanism-based therapeutic strategies specifically targeting the EPAC / cAMP-signaling components as EPAC has been implicated to play important roles in major human pathological conditions such as diabetes, heart disease, and cancer.
This qHTS will be used to screen the Molecular Libraries Small Molecule Repository (MLSMR) as a concentration-titration series using the NCGC unique quantitative screening (qHTS) platform to find inhibitors for EPAC2. In addition, this assay will also be used as a counterscreen for the EPAC1 qHTS. This fluorescent based assay is developed and validated for EPAC2 that measures exchange using EPAC effector Rap1 complex with BODIPY-GDP, a GDP analog with a tethered fluorophores. Inhibitors are identified by monitoring the change in fluorescence signal as the exchanged free BODIPY-GDP has a reduced fluorescence compared to Rap1-bound BODIPY-GDP. Decrease in signal (inhibition) is the desired outcome for the EPAC2 antagonist while no activity in this assay is desired for the EPAC1 antagonist counterscreen.
NIH Chemical Genomics Center [NCGC]
NIH Molecular Libraries Probe Centers Network [MLPCN]
Assay Submitter (PI): Xiaodong Cheng, The University of Texas, Medical Branch
Briefly, three uL of reagents (100 nM EPAC2, 250 nM RAP1B-BODIPY-GDP, 50 uM GDP) were dispensed into a 1536-well Greiner black solid-bottom medium binding assay plate. Controls and test compounds (23 nL) were transferred to the plate via a Kalypsys pin tool equipped with a 1536-pin array. The plates were centrifuged at 1,000 rpm for 15 seconds followed by 5 minute incubation at room temperature. The assay plates were read at 5 minute intervals for 30 minutes in the ViewLux plate reader using 480nm excitation and 540nm emission filters. The results were normalized to the agonist positive control ATA and DMSO.
Potency means the concentration at half of the fitted maximal effect.

SMILES | Potency
ClC(Cl)(Cl)c1ccccc1 | inactive
Cn1c(O)c(C(=Nc2ccc(F)cc2)c2ccccc2)c(=O)n(C)c1=O | inactive
O=C(NC(c1ccc(Cl)cc1)P(=O)(Oc1ccccc1)Oc1ccccc1)OCc1ccccc1 (stereo not given) | inactive
Cc1ccc(-n2c(O)c(C=NCC3CCCO3)c(=O)[nH]c2=O)c(C)c1 (stereo not given) | inactive
COC(=O)N1C(c2ccccc2)C1c1ccccc1 (stereo not given) | 31.6 µM (active)
CCCC[N+]1(C)C2CC(OC(=O)C(CO)c3ccccc3)CC1C1OC12 (stereo not given) | inactive
COC(=O)C1=C(c2cc3ccccc3s2)C[C@@H]2CC[C@H]1N2C(=O)NCc1cccc2ccccc12 | inactive
O=C(CN1CCCCC1)Nc1ccc(Br)cc1C(=O)c1ccccc1Cl | inactive
CN(c1ccccc1)c1ccc([N+](=O)[O-])c2nonc12 | inactive
CCOC(=O)[C@]12Cc3ccccc3[C@H]1N(C1CCCCC1)C(=O)c1cc(OC)ccc12 | 3.16 µM (active)
CC(c1ccccc1)(c1ccccc1)c1ccncc1 | 35.5 µM (active)
O=C(OCCN1CCOCC1)C1(c2ccccc2)CCCC1 | inactive
COC(=O)C(c1ccccc1)N1CCCCCC1 (stereo not given) | inactive
CC(=O)N(C1=NCCCS1)c1ccccc1F | inactive
CCOP(=O)(OCC)C(NC(=O)c1ccc(OC)cc1)C(Cl)(Cl)Cl (stereo not given) | inactive
CC1=CC(=Cc2sc3ccccc3[n+]2C)C=C(C)O1 | inactive
CCOP(=O)(OCC)C(NC(=O)c1ccc(C)cc1)C(Cl)(Cl)Cl (stereo not given) | inactive
C[C@]12CC[C@H](O)C[C@H]1CC[C@@H]1C2CC[C@]2(C)[C@@H](C3=CC(=O)OC3)[C@@H](O)C[C@]12O (stereo not given in full) | inactive
CCOP(=O)(OCC)C(Cc1ccccc1)N=C(c1ccccc1)c1ccccc1 (stereo not given) | 35.5 µM (active)
Oc1cc2c(cc1CN1CCN(c3ccccc3)CC1)OCO2 | inactive
